# Test results as given in PubChem BioAssay (NCATS).
# Where “and” joins values, the source holds several entries; their conditions need not be identical. Equal values may be shown once. Inconclusive results are not listed. Calls of active or inactive are those of the source. Unless noted, calls come from the whole dose curve; as a rule, active = well fitted curve in the direction sought with a large enough effect; inconclusive = small, poorly fitted or top-dose-only effect, or another doubt; inactive = no such curve, though single readings can be large; an effect the other way counts as inactive or inconclusive.
# Tests used:
# [1] = biological target: Thyroid hormone receptor beta (Homo sapiens) (UniProt P10828); test: qHTS assay for small molecule agonists of thyroid hormone receptor beta signaling (AID 588545; calls by dose curve)
# How it was run: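 Cells (2500/well) were seeded, incubated 4 hrs at 37 C, dosed with a compound series, incubated 18 hrs, loaded with CCF4 dye for 2 hrs at RT, then read for fluorescence. Data were scaled between DMSO (0%) and 10 nM T3 (100%).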
# [2] = qHTS assay for small molecule antagonists of retinoid X receptor alpha signaling (AID 588546; active = well fitted inhibition curve with a large enough effect in the signal ratio, with a control signal flat, not every such curve was filed as active; the % refers to the signal ratio;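 note: cells stimulated with 9-cis-retinoic acid as agonist; % is set by controls: 0 for no effect and ±100 for the full control effect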); conditions: HEK293T RXRa-UAS-bla, beta-lactamase ratio, antagonist mode; measured here: W530 green channel, cytotoxicity proxy
# How it was run: (§1)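 Beta-lactamase reporter inhibition, read as CCF4 fluorescence ratio (ex 405, em 460/530 nm) after 2 h at RT. HEK293T UAS-bla cells, 2500/well, were stimulated with 9-cis-RA at 500 or 100 nM final alongside test compound for 18 h at 37 C.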
# [3] = biological target: Retinoic acid receptor RXR-alpha (Homo sapiens) (UniProt P19793); test: as above; conditions: HEK293T RXRa-UAS-bla, beta-lactamase ratio, antagonist mode
# How it was run: as §1
# [4] = biological target: Thyroid hormone receptor beta (Homo sapiens) (UniProt P10828); test: qHTS assay for small molecule antagonists of thyroid hormone receptor beta signaling (AID 588547; active = well fitted inhibition curve with a large enough effect in the signal ratio, with a control signal flat, not every such curve was filed as active; the % refers to the signal ratio;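 note: cells stimulated with 0.4 nM T3 agonist during compound exposure; series mostly up to about 77 µM; % is set by controls: 0 for no effect and ±100 for the full control effect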); conditions: TR-UAS-bla HEK293, beta-lactamase ratio, antagonist mode, 18 h
# How it was run: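 TR-UAS-bla GripTite HEK293 cells in 2% charcoal/dextran FBS medium; compounds 0.59 nM to 92 uM with T3 at 0.4nM final, 18 h at 37 C. Beta-lactamase read by CCF4 fluorescence (460/530 nm); Hill fits gave IC50 and efficacy.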
# [5] = biological target: Voltage-gated inwardly rectifying potassium channel KCNH2 (Homo sapiens) (UniProt Q12809); test: qHTS Assay for Small Molecule Inhibitors of the Human hERG Channel Activity (AID 588834);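 note: lower thallium flux fluorescence means stronger hERG block; nearly all actives have a fitted effect of over 50% in size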; note: potency is the fitted concentration of half-maximal effect
# How it was run: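 Blockade is seen as reduced FluxOR thallium-flux fluorescence in U2OS cells expressing hERG from a BacMam construct, in Opti-MEM with 2% FCS. Concentration-response data fitted to the Hill equation for AC50.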
# [6] = biological target: Luciferin 4-monooxygenase (Photinus pyralis) (UniProt P08659); test: Biochemical firefly luciferase enzyme assay for NPC (AID 624030);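 note: purified P. pyralis luciferase at 10 nM with luciferin and ATP substrate; series mostly up to about 59 µM; 0% = DMSO and -100% = full luciferase inhibition by PTC124 control; nearly all actives have a fitted effect of over 70% in size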
# How it was run: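 Purified P. pyralis luciferase at 10 nM in 50 mM Tris Acetate (final), luminescence read within 5 minutes of enzyme addition to compounds. Activity normalised to PTC124 versus DMSO; concentration-response curves classed by r2, magnitude and activity.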
# [7] = qHTS assay for small molecule activators of the p53 signaling pathway (AID 651743; active = well fitted activation curve with a large enough effect in the signal ratio, not every such curve was filed as active; the % refers to the signal ratio; note: potency is the fitted concentration of half-maximal effect; for activation: series mostly up to about 92 µM; % of control where 0% means no effect); conditions: HCT-116 p53RE-bla, beta-lactamase FRET ratio, 16 h; activation: stronger effect = higher value
# How it was run: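 HCT-116 p53RE-bla, 4,000 cells/well; 5 h settle; cpd/DMSO 16 h, 37 C; LiveBLAzer B/G 2 h RT; fluorescence intensity.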
# [8] = S16 Schwann cell viability assay (CellTiter-Glo assay) (AID 624031); note: nearly all actives have a fitted effect of over 70% in size; note: potency is the fitted concentration of half-maximal effect
# How it was run: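 Parental S16 cells, 24 h compound, 37 °C. ATP-luminescence viability; DMSO = 0% activity, empty wells as reference; curves classified by fit quality and efficacy.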
# [9] = S16 Schwann cell PMP22 intronic element beta-lactamase assay (AID 624044; calls by dose curve; note: nearly all actives have a fitted effect of over 15% in size; note: potency is the fitted concentration of half-maximal effect)
# How it was run: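 Rat S16 Schwann cells with beta-Lac driven by a PMP22 intronic element, compound-treated 24 h at 37 °C. LiveBLAzer FRET B/G read: 460 nm normalized to potassium clavulanate vs DMSO; 535 nm FRET as viability; concentration-effect curves classified.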
# [10] = qHTS assay for small molecule agonists of the antioxidant response element (ARE) signaling pathway (AID 651741; active = well fitted activation curve with a large enough effect in the signal ratio; the % refers to the signal ratio; note: potency is the fitted concentration of half-maximal effect; for activation: % of control where 0% means no effect)
# How it was run: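 HepG2 ARE-bla cells plated at 2,000 cells/well and incubated 5 h at 37 C/5% CO2 received 23 nL compound in DMSO. After 16 h at 37 C, LiveBLAzer B/G FRET substrate was applied for 2 h at room temperature and fluorescence read.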
# [11] = qHTS assay for small molecule agonists of retinoid X receptor alpha signaling (AID 588544; calls by dose curve; note: potency is the fitted concentration of half-maximal effect;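 for activation: 0% = DMSO basal wells and 100% = reference agonist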); conditions: HEK293T RXRa-UAS-bla, beta-lactamase reporter, 18 h; 530 nm emission
# [12] = biological target: Retinoic acid receptor RXR-alpha (Homo sapiens) (UniProt P19793); test: as above
# [13] = S16 Schwann cell PMP22 intronic element firefly luciferase assay (AID 624032); note: nearly all actives have a fitted effect of over 30% in size; note: potency is the fitted concentration of half-maximal effect
# How it was run: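 Rat S16 Schwann cells stably carrying firefly luciferase driven by a PMP22 intronic element, in 10% FBS, treated 24 h at 37 C. ONE-Glo luminescence normalized to PTC124 control and DMSO (0%); curves classed by r2, magnitude and activity.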
# Sequence of Thyroid hormone receptor beta (Homo sapiens) (P10828 whole entry, looked up): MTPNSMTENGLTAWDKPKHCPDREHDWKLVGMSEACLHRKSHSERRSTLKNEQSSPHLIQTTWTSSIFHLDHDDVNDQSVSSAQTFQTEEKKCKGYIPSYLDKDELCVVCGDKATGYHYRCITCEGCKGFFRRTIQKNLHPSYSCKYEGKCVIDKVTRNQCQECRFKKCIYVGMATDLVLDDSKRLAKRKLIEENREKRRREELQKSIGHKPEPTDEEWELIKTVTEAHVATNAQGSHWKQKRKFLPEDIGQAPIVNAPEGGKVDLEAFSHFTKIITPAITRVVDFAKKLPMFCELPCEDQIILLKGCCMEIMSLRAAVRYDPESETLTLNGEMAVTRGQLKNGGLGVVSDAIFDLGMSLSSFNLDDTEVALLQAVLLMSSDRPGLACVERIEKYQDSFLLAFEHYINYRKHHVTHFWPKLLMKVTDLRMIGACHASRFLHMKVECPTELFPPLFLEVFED
# Sequence of Retinoic acid receptor RXR-alpha (Homo sapiens) (P19793 whole entry, looked up): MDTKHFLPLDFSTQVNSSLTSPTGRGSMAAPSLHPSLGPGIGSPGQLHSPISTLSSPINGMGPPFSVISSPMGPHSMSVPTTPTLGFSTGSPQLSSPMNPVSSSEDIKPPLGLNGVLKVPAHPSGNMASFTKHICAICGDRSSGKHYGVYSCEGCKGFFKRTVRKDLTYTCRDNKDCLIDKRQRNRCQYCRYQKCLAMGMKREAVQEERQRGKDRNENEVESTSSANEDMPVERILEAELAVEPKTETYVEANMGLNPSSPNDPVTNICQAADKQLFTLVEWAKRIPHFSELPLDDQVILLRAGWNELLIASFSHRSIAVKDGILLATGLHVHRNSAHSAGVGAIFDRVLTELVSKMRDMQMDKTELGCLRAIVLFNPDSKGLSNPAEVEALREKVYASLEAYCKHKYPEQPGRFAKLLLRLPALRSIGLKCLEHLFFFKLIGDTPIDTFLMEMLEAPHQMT
# Sequence of Voltage-gated inwardly rectifying potassium channel KCNH2 (Homo sapiens) (Q12809 whole entry, looked up): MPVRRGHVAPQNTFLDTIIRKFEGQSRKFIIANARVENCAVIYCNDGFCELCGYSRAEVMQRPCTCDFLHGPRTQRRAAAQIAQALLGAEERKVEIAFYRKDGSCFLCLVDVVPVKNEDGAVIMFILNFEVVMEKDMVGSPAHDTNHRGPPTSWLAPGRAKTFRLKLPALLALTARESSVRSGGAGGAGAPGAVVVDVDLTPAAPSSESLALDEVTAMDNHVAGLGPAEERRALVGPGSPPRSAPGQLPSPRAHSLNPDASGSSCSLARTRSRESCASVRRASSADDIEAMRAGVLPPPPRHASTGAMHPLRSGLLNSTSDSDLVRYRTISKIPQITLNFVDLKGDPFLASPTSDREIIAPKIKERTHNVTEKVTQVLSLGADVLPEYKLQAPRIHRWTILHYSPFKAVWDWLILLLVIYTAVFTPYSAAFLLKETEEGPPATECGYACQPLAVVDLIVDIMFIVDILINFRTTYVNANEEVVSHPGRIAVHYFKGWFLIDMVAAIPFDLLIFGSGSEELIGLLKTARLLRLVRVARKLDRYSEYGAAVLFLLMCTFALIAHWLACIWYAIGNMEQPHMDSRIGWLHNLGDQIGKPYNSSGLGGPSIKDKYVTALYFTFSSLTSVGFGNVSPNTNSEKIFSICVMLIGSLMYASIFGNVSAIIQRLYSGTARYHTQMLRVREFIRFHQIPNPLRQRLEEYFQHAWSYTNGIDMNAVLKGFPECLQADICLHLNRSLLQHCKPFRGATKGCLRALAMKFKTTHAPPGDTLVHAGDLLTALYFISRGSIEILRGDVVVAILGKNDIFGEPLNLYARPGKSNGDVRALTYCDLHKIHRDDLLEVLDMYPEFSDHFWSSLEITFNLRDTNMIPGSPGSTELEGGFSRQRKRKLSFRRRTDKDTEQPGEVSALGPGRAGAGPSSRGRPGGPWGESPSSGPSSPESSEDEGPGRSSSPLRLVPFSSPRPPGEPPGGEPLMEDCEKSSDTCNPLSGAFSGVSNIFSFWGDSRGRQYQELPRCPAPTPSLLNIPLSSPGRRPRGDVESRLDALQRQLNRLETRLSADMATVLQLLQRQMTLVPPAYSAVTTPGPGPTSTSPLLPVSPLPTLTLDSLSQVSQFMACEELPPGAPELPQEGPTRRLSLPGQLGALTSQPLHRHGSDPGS
# Sequence of Luciferin 4-monooxygenase (Photinus pyralis) (P08659 whole entry, looked up): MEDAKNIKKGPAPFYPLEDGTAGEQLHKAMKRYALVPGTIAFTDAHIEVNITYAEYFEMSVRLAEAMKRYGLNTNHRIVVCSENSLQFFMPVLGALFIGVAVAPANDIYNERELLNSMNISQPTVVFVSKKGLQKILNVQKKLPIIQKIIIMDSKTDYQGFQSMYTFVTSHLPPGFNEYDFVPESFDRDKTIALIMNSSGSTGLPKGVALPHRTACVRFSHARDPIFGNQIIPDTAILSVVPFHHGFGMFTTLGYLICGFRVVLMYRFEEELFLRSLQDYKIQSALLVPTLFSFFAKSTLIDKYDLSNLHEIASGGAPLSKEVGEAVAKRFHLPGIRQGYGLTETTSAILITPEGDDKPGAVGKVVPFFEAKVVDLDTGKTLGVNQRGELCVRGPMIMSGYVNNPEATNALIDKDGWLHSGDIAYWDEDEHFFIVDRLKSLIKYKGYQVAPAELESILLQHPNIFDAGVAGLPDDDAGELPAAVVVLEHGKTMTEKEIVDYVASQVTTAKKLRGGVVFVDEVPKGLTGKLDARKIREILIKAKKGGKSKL
compound,measurement,setting,value
O=C(NO)c1ccccc1,outcome,[1],inactive
same,max response,[2],-10.6%
same,max response,[3],-9.23% (inactive)
same,activity change % (negative = inhibition),[4],-5.82% (inactive)
same,Potency,[5],inactive
same,Potency,[6],inactive
same,activation,[7],3.57% (inactive)
CCCCCCCCCCCC[N+](C)(C)Cc1ccccc1,outcome,[1],inactive
same,activity change % (negative = inhibition),[4],-19.6% (inactive)
same,Potency,[6],inactive
CC(NCCC(c1ccccc1)c1ccccc1)c1ccccc1 (stereo unspecified),Potency,[5],2.24 µM (active)
same,Potency,[6],inactive
same,Potency,[8],25.6 µM (active)
same,Potency,[9],inactive
CC(=O)OC/C=C(C)/C=C/C=C(C)/C=C/C1=C(C)CCCC1(C)C,outcome,[1],inactive
same,max response,[2],10.5%
same,max response,[3],0.429% (inactive)
same,activity change % (negative = inhibition),[4],1.82% (inactive)
same,Potency,[5],inactive
same,Potency,[6],inactive
same,Potency,[10],42.2 µM (active) and 54.5 µM (active)
same,activation,[7],-8.23% (inactive) and -2.69% (inactive)
Nc1ccc(O)cc1,max response,[11],21.6%
same,Potency,[12],inactive
same,max response,[2],-3.95%
same,max response,[3],-4.53% (inactive)
same,Potency,[5],inactive
same,Potency,[10],26.6 µM (active)
Nc1c2ccccc2nc2ccccc12,Potency,[5],inactive
same,Potency,[6],inactive
same,Potency,[8],inactive
same,Potency,[13],inactive
same,Potency,[9],22.4 µM (active)
same,Potency,[10],10.6 µM (active)
same,Potency,[7],11.2 µM (active)
O=[N+]([O-])c1ccc(O)c2ncccc12,Potency,[5],inactive
same,Potency,[6],inactive
same,Potency,[13],inactive
Nc1cccc2c(N)cccc12,max response,[11],9.18%
same,Potency,[12],inactive
same,outcome,[1],inactive
same,max response,[2],0.949% and -3.88%
same,max response,[3],-3.27% (inactive) and -4.14% (inactive)
same,activity change % (negative = inhibition),[4],0% (inactive) and 7.22% (inactive)
same,Potency,[5],inactive
same,Potency,[6],inactive
same,activation,[7],-3.42% (inactive) and 1.45% (inactive)
CCCCCCCCCCCCCCCC[N+](C)(C)Cc1ccccc1,Potency,[5],22.4 µM (active)
same,Potency,[6],inactive
same,Potency,[8],16.1 µM (active)
same,Potency,[13],14.4 µM (active)
same,Potency,[9],inactive
O=C(Nc1ccc(Cl)cc1)Nc1ccc(Cl)c(Cl)c1,outcome,[1],inactive
O=C(c1ccccc1)c1ccccc1,max response,[11],-13.1% and -5.43%
same,Potency,[12],inactive
same,max response,[2],-0.815% and -2.27%
same,max response,[3],29.2% (inactive) and -10.9% (inactive)
same,Potency,[6],inactive
same,activation,[7],-6.89% (inactive) and 0.517% (inactive)
Cc1cc(C(C)(C)C)c(O)c(C(C)(C)C)c1,max response,[11],-14.9%
same,Potency,[12],17.8 µM (active)
same,outcome,[1],inactive
same,activity change % (negative = inhibition),[4],-7.42% (inactive)
same,Potency,[6],inactive
same,Potency,[10],inactive
same,activation,[7],-3.94% (inactive) and -1.07% (inactive)
